In PubChem BioAssay (NCI):
Several values for one entry are separate records, joined by “and”; a condition that tells them apart may be missing. Equal values may be shown once. Compounds without any hit were thinned out: in the full panel of roughly 79,000, 15% have a hit. A structure can be active in one record and inactive in another. Activity calls are given as the source filed them. No stated cut-off is given here; in the data, active means growth inhibition above about 70%; inactive means the rest.

Columns and labels:
[1] = NCI Yeast Anticancer Drug Screen. Data for the rad52 strain (AID 147);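 further: 0% = growth of vehicle-treated control cultures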; details: S. cerevisiae rad52 mutant growth inhibition, stronger effect = higher value
How it was run: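 Yeast strain carrying a DNA damage repair alteration was exposed to test compounds. Growth inhibition was measured relative to vehicle-treated controls.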

[2] = NCI Yeast Anticancer Drug Screen. Data for the wt1 strain (AID 149);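 further: 0% = growth of vehicle-treated wt1 cultures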; details: S. cerevisiae wt1 strain (SPY 50644) growth inhibition, stronger effect = higher value
How it was run: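 wt1 strain grown with compound or vehicle; inhibition taken from the growth difference.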

[3] = NCI Yeast Anticancer Drug Screen. Data for the rad50EPP+ strain (AID 151);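 further: 0% = growth of vehicle-treated control cultures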; details: S. cerevisiae rad50 mutant strain, stronger effect = higher value
How it was run: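 Yeast strain carrying rad50 alteration (rad50EPP+) exposed to compounds; growth inhibition measured relative to vehicle-treated controls.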

[4] = NCI Yeast Anticancer Drug Screen. Data for the mgt1 strain (AID 153); details: S. cerevisiae mgt1 mutant growth inhibition, stronger effect = higher value
How it was run: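 Yeast mgt1 strain (DNA repair/cell-cycle alteration panel) exposed to compounds; growth inhibition measured relative to vehicle-treated controls.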

[5] = NCI Yeast Anticancer Drug Screen. Data for the rad50 strain (AID 155);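 further: 0% = growth of vehicle-only cultures of the same strain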; details: S. cerevisiae rad50 strain growth inhibition, stronger effect = higher value
How it was run: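 DNA repair mutant yeast, compound exposure, growth read-out; inhibition is taken relative to vehicle.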

[6] = NCI Yeast Anticancer Drug Screen. Data for the mec2-1 strain (AID 157); details: S. cerevisiae mec2-1 strain, stronger effect = higher value
How it was run: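 mec2-1 yeast strain, carrying an alteration in DNA damage repair or cell cycle control, was exposed to compounds; growth inhibition was measured relative to vehicle-treated controls.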

[7] = NCI Yeast Anticancer Drug Screen. Data for the rad14 strain (AID 159);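 further: 0% = growth of vehicle-treated control cultures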; details: S. cerevisiae rad14 strain growth inhibition, stronger effect = higher value
How it was run: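 DNA repair-defective yeast, compound-exposed; % growth inhibition derived by comparison with vehicle-treated controls.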

[8] = NCI Yeast Anticancer Drug Screen. Data for the sgs1 mgt1 strain (AID 161);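 further: 0% = growth of cultures given vehicle only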; details: S. cerevisiae sgs1 mgt1 strain, stronger effect = higher value
How it was run: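 Percent growth inhibition was derived by comparing compound-exposed mutant yeast with vehicle-exposed cultures. The strain carries alterations in DNA damage repair.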

[9] = NCI Yeast Anticancer Drug Screen. Data for the CLN2oe strain (AID 163);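 further: 0% = growth of vehicle-only control cultures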; details: S. cerevisiae CLN2oe strain, stronger effect = higher value
How it was run: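 Yeast cells carrying a defined cell-cycle control alteration were exposed to test compounds. Growth inhibition was scored against vehicle-treated control cultures.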

[10] = NCI Yeast Anticancer Drug Screen. Data for the cln2 rad14 strain (AID 165);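 further: 0% = growth equal to vehicle treated cultures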; details: S. cerevisiae cln2 rad14 strain, stronger effect = higher value
How it was run: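 Yeast carrying cln2 and rad14 alterations (cell cycle control and DNA damage repair) were exposed to compounds. Growth inhibition was measured against vehicle-treated controls.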

[11] = NCI Yeast Anticancer Drug Screen. Data for the bub3 strain (AID 167); details: S. cerevisiae bub3 mutant strain, stronger effect = higher value
How it was run: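 In this screen, a yeast mutant lacking normal mitotic checkpoint function is challenged with compound. Relative growth versus vehicle gives the inhibition value.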

[12] = NCI Yeast Anticancer Drug Screen. Data for the wt2 strain (AID 169);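 further: 0% = growth of vehicle-treated yeast cultures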; details: S. cerevisiae wt2 strain growth inhibition, stronger effect = higher value
How it was run: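 Yeast cells were exposed to test compounds, and growth inhibition was measured relative to vehicle-treated controls.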

[13] = NCI Yeast Anticancer Drug Screen. Data for the mlh1 strain (AID 171);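 further: 0% = growth of vehicle-treated control cultures of the same strain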; details: S. cerevisiae mlh1 strain growth inhibition, stronger effect = higher value
How it was run: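 Yeast carrying a defined genetic alteration in DNA damage repair or cell cycle control were exposed to test compounds. Growth inhibition was measured relative to vehicle-treated controls.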

[14] = NCI Yeast Anticancer Drug Screen. Data for the mlh1 rad18 strain (AID 175); details: S. cerevisiae mlh1 rad18 strain growth inhibition, stronger effect = higher value
How it was run: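 Growth inhibition of the yeast strain was measured after compound exposure and expressed relative to vehicle-treated controls. The strain carries defined defects in DNA damage repair.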

[15] = NCI Yeast Anticancer Drug Screen. Data for the rad18 strain (AID 177); details: S. cerevisiae rad18 mutant growth inhibition, stronger effect = higher value
How it was run: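 Yeast carrying a defined DNA damage repair alteration were exposed to compounds. Growth inhibition was expressed relative to vehicle-treated controls.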

[16] = NCI Yeast Anticancer Drug Screen. Data for the sgs1 strain (AID 173);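 further: 0% = growth of vehicle-only control cultures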; details: S. cerevisiae sgs1 mutant, stronger effect = higher value
How it was run: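 Yeast mutant strains carrying defined defects in DNA damage repair or cell cycle control were exposed to test compounds. Growth inhibition was scored against vehicle-treated controls.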

[17] = at 5.0 µM (retest, dose inferred, filed as 0.5)
[18] = at 50.0 µM (retest, dose inferred, filed as 5.0)

Measured: growth inhibition

O=C(O)Cc1cc(F)ccc1C(=O)O
active: [10]; at 50.0 µM 94.5% | [11]; at 50.0 µM 73.5% | [13]; at 100.0 µM 76% | [14]; [18] 75%
inactive: [1]; at 1.2 µM 3% | [1]; at 3.7 µM 4% | [1]; at 11.0 µM 7% | [1]; at 33.0 µM 12% | [1]; at 100.0 µM 28% | [2]; at 1.2 µM 3% | [2]; at 3.7 µM 7% | [2]; at 11.0 µM 13% | [2]; at 33.0 µM 16% | [2]; at 100.0 µM 25% | [3]; at 1.2 µM -2% | [3]; at 3.7 µM -6% | [3]; at 11.0 µM -13% | [3]; at 33.0 µM -26% | [3]; at 100.0 µM -15% | [4]; at 1.2 µM -1% | [4]; at 3.7 µM 3% | [4]; at 11.0 µM 9% | [4]; at 33.0 µM 28% | [4]; at 100.0 µM 48% | [5]; at 1.2 µM 3% | [5]; at 3.7 µM 3% | [5]; [17] -2% | [5]; at 11.0 µM 6% | [5]; at 33.0 µM 12% | [5]; [18] 45% | [5]; at 50.0 µM 5.3% | [5]; at 100.0 µM 29% | [6]; at 1.2 µM -1% | [6]; at 3.7 µM 0% | [6]; [17] 1% | [6]; at 11.0 µM 3% | [6]; at 33.0 µM 11% | [6]; [18] 2% | [6]; at 50.0 µM 29.9% | [6]; at 100.0 µM 30% | [7]; at 1.2 µM 0% | [7]; at 3.7 µM -2% | [7]; at 11.0 µM 4% | [7]; at 33.0 µM 14% | [7]; at 100.0 µM 51% | [8]; [17] -8% | [8]; [18] 65% | [8]; at 50.0 µM 21.2% | [9]; at 1.2 µM 1% | [9]; at 3.7 µM 4% | [9]; at 11.0 µM 12% | [9]; at 33.0 µM 7% | [9]; at 100.0 µM 12% | [10]; [17] -2% | [10]; [18] 5% | [11]; at 1.2 µM -1% | [11]; at 3.7 µM -2% | [11]; [17] 8% | [11]; at 11.0 µM 1% | [11]; at 33.0 µM 4% | [11]; [18] 66% | [11]; at 100.0 µM 17% | [12]; at 1.2 µM 2% | [12]; at 3.7 µM 6% | [12]; at 11.0 µM 13% | [12]; at 33.0 µM 18% | [12]; at 100.0 µM 42% | [13]; at 1.2 µM 5% | [13]; at 3.7 µM 2% | [13]; at 11.0 µM 7% | [13]; at 33.0 µM 15% | [14]; [17] -5% | [14]; at 50.0 µM 38.3% | [15]; at 1.2 µM 3% | [15]; at 3.7 µM 1% | [15]; at 11.0 µM 0% | [15]; at 33.0 µM 12% | [15]; at 100.0 µM 42%

CS(=O)(=O)OCCN(CCOS(C)(=O)=O)c1ccc(C=Nc2ccc(-c3csc(COc4ccccc4)n3)cc2)cc1
81% (active) and 65% (inactive): [14]; [17]
-80% (inactive) and 96% (active): [10]; [18]
inactive: [1]; at 1.2 µM 15% | [1]; at 3.7 µM 29% | [2]; at 1.2 µM -30% | [2]; at 3.7 µM -33% | [2]; at 11.0 µM -8% | [3]; at 1.2 µM -2% | [3]; at 3.7 µM -11% | [3]; at 11.0 µM 49% | [4]; at 1.2 µM -22% | [4]; at 3.7 µM -16% | [4]; at 11.0 µM 23% | [5]; at 1.2 µM -29% | [5]; at 3.7 µM -5% | [5]; [17] 44% and 40% | [5]; at 11.0 µM 63% | [6]; at 1.2 µM -46% | [6]; at 3.7 µM -18% | [6]; [17] 33% and 34% | [6]; at 11.0 µM 41% | [7]; at 1.2 µM -25% | [7]; at 3.7 µM 14% | [7]; at 11.0 µM 59% | [8]; [17] -12% and 26% | [9]; at 1.2 µM 1% | [9]; at 3.7 µM 4% | [9]; at 11.0 µM 45% | [10]; [17] -2% and 25% | [11]; at 1.2 µM -36% | [11]; at 3.7 µM -16% | [11]; [17] -4% and 19% | [11]; at 11.0 µM 47% | [12]; at 1.2 µM -4% | [12]; at 3.7 µM 11% | [12]; at 11.0 µM 54% | [13]; at 1.2 µM -24% | [13]; at 3.7 µM -17% | [13]; at 11.0 µM 42% | [16]; at 1.2 µM 11% | [16]; at 3.7 µM 14% | [16]; at 11.0 µM 64% | [15]; at 1.2 µM 15% | [15]; at 3.7 µM 61%
-64% (inactive) and 98% (active): [8]; [18]
active: [1]; at 11.0 µM 76% | [1]; at 33.0 µM 96% | [1]; at 100.0 µM 93% | [2]; at 33.0 µM 90% | [2]; at 100.0 µM 91% | [3]; at 33.0 µM 94% | [3]; at 100.0 µM 93% | [4]; at 33.0 µM 90% | [4]; at 100.0 µM 91% | [5]; at 33.0 µM 93% | [5]; [18] 95% and 96% | [5]; at 50.0 µM 97% | [5]; at 100.0 µM 91% | [6]; at 33.0 µM 93% | [6]; [18] 96% | [6]; at 50.0 µM 98.2% | [6]; at 100.0 µM 91% | [7]; at 33.0 µM 95% | [7]; at 100.0 µM 94% | [8]; at 50.0 µM 84.8% and 97.7% | [9]; at 33.0 µM 93% | [9]; at 100.0 µM 90% | [10]; at 50.0 µM 85.3% and 95.8% | [11]; at 33.0 µM 91% | [11]; at 50.0 µM 84.5% and 96.2% | [11]; at 100.0 µM 88% | [12]; at 33.0 µM 92% | [12]; at 100.0 µM 91% | [13]; at 33.0 µM 94% | [13]; at 100.0 µM 92% | [16]; at 33.0 µM 93% | [16]; at 100.0 µM 92% | [14]; [18] 95% and 97% | [14]; at 50.0 µM 97.2% | [15]; at 11.0 µM 84% | [15]; at 33.0 µM 95% | [15]; at 100.0 µM 91%
-73% (inactive) and 96% (active): [11]; [18]
